Bioassay records (PubChem)
A selection: hits, their analogues and other compounds. The true share with any hit is near 9%.
HPGD inh = qHTS Assay for Inhibitors of HPGD (15-Hydroxyprostaglandin Dehydrogenase). Potency, µM, for inactives: at the highest dose activity change, negative = inhibition, most hits filed as inhibitors. hit rate 4.3% among 150,000. purified HPGD, NADH fluorescence kinetic, PGE2 substrate. 15-hydroxyprostaglandin dehydrogenase [NAD(+)] (Homo sapiens), P15428. AID 894, 2007; further: potency means the concentration at half of the fitted maximal effect
Target sequence (P15428 whole entry, looked up): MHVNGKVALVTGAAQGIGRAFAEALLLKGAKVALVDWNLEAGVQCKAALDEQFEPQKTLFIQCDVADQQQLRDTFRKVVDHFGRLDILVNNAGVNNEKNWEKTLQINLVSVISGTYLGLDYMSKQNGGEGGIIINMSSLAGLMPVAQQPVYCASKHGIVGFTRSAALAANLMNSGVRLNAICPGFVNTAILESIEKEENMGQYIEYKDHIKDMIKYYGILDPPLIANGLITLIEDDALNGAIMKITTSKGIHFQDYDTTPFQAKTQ
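20 nM HPGD preincubated 15 min at room temperature with compound in 50 mM Tris-HCl pH 8, 0.01% Tween 20. Started with 1 mM NAD+ and 30 uM prostaglandin E2; NADH fluorescence (360/450 nm) read 5 times over 30-s intervals, last minus first.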
ALDH1A1 block = qHTS Assay for Inhibitors of Aldehyde Dehydrogenase 1 (ALDH1A1). Aldehyde dehydrogenase 1A1 (Homo sapiens), P00352. Purified ALDH1A1, NADH fluorescence, propionaldehyde substrate. Potency, µM (highest dose often 75.3 µM), for inactives: at the top dose activity, negative = inhibition, actives largely listed as inhibitors. hit rate 7.3% among 220,000. AID 1030, 2008;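 further: potency means the concentration at half of the fitted maximal effect; plate controls were no enzyme wells and a reference inhibitor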
IMPase inh = qHTS Assay for Identifying the Cell-Membrane Permeable IMPase Inhibitors | 120,000 tested, under 10 active | inhibition (IP1 accumulation), % at 46.1 µM | CHO-M1 cells, IP1 accumulation, HTRF TR-FRET ratio; active means well fitted curve in the direction sought with a large enough effect in the signal ratio, not every such curve was filed as active; inconclusive means small, poorly fitted or top-dose-only effect, or a change in a side signal; inactive means no such curve, though single readings can be large or run the other way; the % refers to the signal ratio;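 further: cells stimulated with carbachol in lithium chloride buffer; plate controls were DMSO basal wells for no effect and reference inhibitor wells for full effect; higher means more IMPase inhibition seen as more IP1 and lower FRET ratio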
Target sequence (P97697 whole entry, looked up): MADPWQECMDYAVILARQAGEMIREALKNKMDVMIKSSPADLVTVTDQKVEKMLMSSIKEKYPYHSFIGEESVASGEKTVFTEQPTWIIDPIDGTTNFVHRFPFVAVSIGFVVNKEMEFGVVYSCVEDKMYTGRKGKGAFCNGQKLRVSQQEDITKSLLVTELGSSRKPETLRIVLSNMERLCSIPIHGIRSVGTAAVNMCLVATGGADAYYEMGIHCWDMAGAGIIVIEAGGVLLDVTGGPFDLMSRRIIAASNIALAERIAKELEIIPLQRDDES
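Elevated IP1 in lysates lowers TR-FRET signal (665/620 ratio and 620 channel reported). Cells were CHO-M1, given carbachol (50 uM as added) plus 50mM LiCl, pH 7.4, 30 min, 37C; compounds titrated up to 46 uM; AC50 by Hill equation.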
Numbers without * were called inactive; ? = inconclusive; nt = no result given; [ ] = dose if it differs, or a comment. Unless noted, the call rests on the fitted dose curve; in most records, active means well fitted inhibition curve with a large enough effect (not every such curve was filed as active); inconclusive means small, poorly fitted or top-dose-only effect, or another doubt; inactive means no such curve, though single readings can be large or run the other way. Unless noted, on the % scale 0 is the no-effect control and ±100 the full control effect.

SMILES	HPGD inh	ALDH1A1 block	IMPase inh
CCC(Sc1nc2ccccc2c(=O)n1CC1CCCO1)C(=O)NCc1cccnc1 (stereo unspecified)	-4.7%	2.8%	-1.9
CN(C)S(=O)(=O)Oc1cccc(C(=O)Nc2ccc(Cl)c(Cl)c2)c1	-14.0%	12.6µM*	-1.7
COc1ccc(/C=C/C(=O)Nc2nonc2NC(C)=O)cc1	?	-3.3%	3.1
Cc1cc(Nc2ccccc2)n(-c2cccc(Cl)c2)n1	28.2µM*	?	8.2
COc1ccc(/C=C2\SC(=O)N(CCNC(=O)Cc3coc4cc(OC)ccc34)C2=O)cc1	-11.5%	12.9%	nt
COc1cc(C2c3c(oc4ccccc4c3=O)C(=O)N2Cc2ccccc2Cl)ccc1O (stereo unspecified)	nt	nt	-2.1
O=c1c(-c2ccc(O)cc2)coc2cc(O)ccc12	?	?	-5.9
O=C(c1cncc(Br)c1)N1CCCc2ccccc21	-11.3%	-10.4%	?
NS(=O)(=O)c1ccc(CCNC(=O)CSc2nnc3ccccn23)cc1	nt	-11.4%	nt
CCCCCC[n+]1c(-c2ccccc2)csc1Nc1ccccc1	-5.1%	-8.6%	10.2
Cc1ccc(-c2nc3ncccc3o2)cc1NC(=O)c1ccccc1Br	nt	nt	8.5
COc1ccc(CN2CCCC(CNC(=O)c3ccc(F)cc3)C2)c(C)c1C (stereo unspecified)	nt	-14.6%	nt
c1ccc(CCNc2nc(-c3ccccn3)cs2)cc1	nt	31.6µM*	nt
O=C(Cc1ccc(-n2cccc2)cc1)NCc1cccs1	nt	-2.8%	-5.4
CCn1c(=O)c(C(=O)Nc2cc(OC)c(OC)c(OC)c2)nc2ccccc21	nt	nt	1.5
NC(=O)COC(=O)c1cccnc1Nc1ccccc1F	nt	11.2µM*	nt
C=C1c2ccccc2O[C@H](C(=O)OCC)C1OC (mixture of isomers)	-10.7%	31.6µM*	nt
CC(=O)c1cccc(NC(=O)N2CCCC2C(=O)Nc2c(C)cccc2C)c1 (stereo unspecified)	-7.9%	25.1µM*	4.0
O=C(Nc1ccccc1)c1ccccc1NC(=O)C1CCCCC1	-25.9%	-1.5%	-9.5
O=Cc1ccc(OC2OCCOC2Oc2ccc(C=O)cc2)cc1 (stereo unspecified)	-7.9%	?	nt
Cc1ccc(-n2cc(-c3ccccc3)[nH]c2=O)cc1F	-23.5%	20µM*	7.0
O=C(NCc1ccco1)c1ccc(S(=O)(=O)N2CCOCC2)cc1	15.8µM*	15.8µM*	5.4
CCC(C)NC(=O)c1ccc2c(c1)N(Cc1ccccc1)C(=O)CS2 (stereo unspecified)	nt	-15.7%	nt
Cc1ccc(NC2=C(Cl)C(=O)OC2NC(=O)c2ccccc2)cc1 (stereo unspecified)	-4.1%	-9.5%	nt
NC(=S)N/N=C/c1ccc(-c2ccccc2)o1	nt	-14.6%	nt
SMILES	HPGD inh	ALDH1A1 block	IMPase inh
Cc1cn(S(=O)(=O)c2ccc(Br)c3ccccc23)cn1	3.0%	0.6%	?
Cc1ccc(C(=O)OC(C(=O)Nc2ccc(Cl)cc2C(F)(F)F)c2ccccc2)cc1 (stereo unspecified)	-11.6%	-5.2%	nt
O=C(NC(NC(=S)Nc1c(Cl)cc(Cl)cc1Cl)C(Cl)(Cl)Cl)OCc1ccccc1 (stereo unspecified)	-7.7%	3.55µM*	2.7
O=C1/C(=C/c2cccnc2)SC(=S)N1c1ccccc1	-9.1%	?	1.2
COc1ccc(NC(=O)C2CCCN(S(=O)(=O)c3cccs3)C2)cc1OC (stereo unspecified)	1.9%	5.1%	7.9
COc1cccc(C(=O)NC(=O)Nc2cc(C)on2)c1	nt	13.0%	nt
O=C1C2C3C=CC(C3)C2C(=O)N1CNc1ccccn1 (stereo unspecified)	-1.2%	10.2%	0.5
COc1cc(C)c2c(c1C=O)Oc1c(c(C)c(O)c3c1C(O)OC3=O)OC2=O (stereo unspecified)	20µM*	-14.3%	nt
Cc1c(C(=O)O)nnn1-c1ccccc1	-14.6%	7.9%	?
C=CCN1C2CCCC1CC(NC(=S)Nc1ccc(Cl)cc1)C2 (stereo unspecified)	nt	7.5%	nt
Cc1ccccc1/C(N)=N/OC(=O)N1c2ccccc2Sc2ccccc21	17.8µM*	-0.1%	0.4
C=CCn1c(SCC(=O)NC23CC4CC(CC(C4)C2)C3)nc2cc(C(=O)O)ccc2c1=O	nt	12.6µM*	nt
COCCn1c(-c2ccc(-c3ccc([N+](=O)[O-])cc3Br)o2)nc2c1c(=O)[nH]c(=O)n2CC(C)C	nt	15.8µM*	nt
COC(=O)Cn1nnc(N2CCOCC2)n1	nt	4.3%	nt
CC(=O)C1=C(O)C(=O)N(CCC(=O)O)C1c1cccc(F)c1 (stereo unspecified)	25.1µM*	-9.4%	-11.8
COc1cc(-c2nnc(SCc3cc(=O)oc4cc(C)ccc34)o2)cc(OC)c1OC	?	6.31µM*	8.9
CCc1nc2oc3cc(OC)ccc3c(=O)c2c(=O)n1-c1ccccc1	-7.8%	11.9%	-0.6
CC(C)c1nc(SCC(=O)NCc2ccccc2)n[nH]1	-2.4%	-5.3%	-5.4
O/N=C/c1ccc(-c2cc(Cl)ccc2Cl)o1	4.47µM*	2.3%	nt
COC(=O)C1C2CCC(C2)C1C(=O)OCC(=O)c1ccccc1 (stereo unspecified)	-11.0%	?	13.2
CCN(CC)c1ccc(C=N/C(C#N)=C(\N)C#N)cc1	-1.1%	11.2µM*	?
CN(C)c1ccnc(Nc2ccc(O)cc2)c1C#N	nt	13.2%	nt
COCCNC(=O)CS(=O)(=O)Cc1nc(-c2ccc(C)cc2)oc1C	-19.4%	-3.1%	0.0
CCCCCCCC(=O)OCCOC(=O)CCCCCCC	-2.7%	11.8%	nt
Cc1cc(C)cc(C(=O)NCC(=O)OCC(=O)c2cc(C)n(CC(F)(F)F)c2C)c1	-0.9%	13.2%	nt
SMILES	HPGD inh	ALDH1A1 block	IMPase inh
CCC(C)NC(=O)CNC(=S)N(Cc1ccccc1F)C1CCCCC1 (stereo unspecified)	nt	10µM*	nt
O=C(O)c1ccc(Nc2ccnc3cc(Cl)ccc23)cc1O	-27.2%	-5.0%[13.5 µM]	nt
CC(/C=C/c1ccccc1)=N\NC(=O)c1cc(C)[nH]n1	nt	0.5%	nt
CCOc1cccc(SCc2noc(C(=O)NCCOC)c2C(=O)O)c1	-42.1%	?	1.3
CCOc1ccc(Nc2nc(Nc3ccc(O)cc3)nc(C)c2[N+](=O)[O-])cc1	nt	-5.4%	nt
O=c1c2ccccc2nc(SCc2nc3ccccc3s2)n1CCCO	-20.4%	?	10.6
COc1ccc(-c2nc3ccccc3c(=O)n2NC(=S)N(C)C)cc1	14.1µM*	3.98µM*	3.2
CN(C)c1cccc2c(S(=O)(=O)Nc3ccccn3)cccc12	-15.2%	-15.6%	-15.8
FC(F)(F)c1ccccc1-c1nc(NC2CCNCC2)c2ccccc2n1	nt	7.2%	nt
Cn1c(C[C@@H](O)c2nc3ccccc3n2C)nc2ccccc21	-15.7%	13.0%[13.5 µM]	nt
Cc1cccc(C)c1NC(=O)CSc1nnc(-c2ccco2)c(-c2ccco2)n1	28.2µM*	7.08µM*	2.9
O=[N+]([O-])c1cccc(-c2n[nH]c(=S)n2Cc2ccccc2)c1	25.1µM*	?	nt
CCOC(=O)c1[nH]c(C)c(C(=O)NCC2CCCO2)c1C (stereo unspecified)	-19.0%	?	4.7
COC(=O)[C@@H]1C[C@@H]2CC[C@@H](O)C[C@@H]2N1Cc1ccc(N2CCN(C)CC2)cc1	-3.2%	?	nt
